# Experimental data from paper PMC9911399, “Two distinct binding modes provide the RNA-binding protein RbFox with extraordinary sequence specificity”.
# Changes are numbered by the printed parent chain; changes in the protein carry UniProt numbers. The full ranking holds about 16,000 sequences; the median of “ka relative to ugcaugu” is about 0.096, and the highest 2% start at about 0.35. Shown is part of a subset that was picked to be rich in the highest values.
# T1: RBFOX1 RRM RbFoxmut (Fox-RRM*) (Homo sapiens, UniProt Q9NWB1 109-208, R118D;E147R;N151S;E152T)
# T1 sequence: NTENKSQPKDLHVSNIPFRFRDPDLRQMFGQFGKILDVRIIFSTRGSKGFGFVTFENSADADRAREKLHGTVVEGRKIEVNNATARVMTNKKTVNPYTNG
# B1: GCAUGUU (DNA:RNA)
# RNA: GGGAGACCGGAAUUCAGAUUGUCCGCAUGUUUUAAAUCCCGUCGUAGCCACCA
# DNA 1: CAATCTGAATTCCGGTCTCCC
# DNA 2: TGGTGGCTACGACGGGATT
# B2: CCGCAUG (DNA:RNA)
# RNA: B1 RNA with G25C, A27G, U28C, G29A, U31G
# DNA 1: CAATCTGAATTCCGGTCTCCC
# DNA 2: TGGTGGCTACGACGGGATT
# B3: GUUUUUU (DNA:RNA)
# RNA: B1 RNA with C26U, A27U, G29U
# DNA 1: CAATCTGAATTCCGGTCTCCC
# DNA 2: TGGTGGCTACGACGGGATT
# B4: CGCAUGU (DNA:RNA)
# RNA: B1 RNA with G25C, C26G, A27C, U28A, G29U, U30G
# DNA 1: CAATCTGAATTCCGGTCTCCC
# DNA 2: TGGTGGCTACGACGGGATT
# B5: CGCAUUG (DNA:RNA)
# RNA: B1 RNA with G25C, C26G, A27C, U28A, G29U, U31G
# DNA 1: CAATCTGAATTCCGGTCTCCC
# DNA 2: TGGTGGCTACGACGGGATT
# B6: CCCCGCA (DNA:RNA)
# RNA: B1 RNA with G25C, A27C, U28C, U30C, U31A
# DNA 1: CAATCTGAATTCCGGTCTCCC
# DNA 2: TGGTGGCTACGACGGGATT
# B7: GCAUAGU (DNA:RNA)
# RNA: B1 RNA with G29A, U30G
# DNA 1: CAATCTGAATTCCGGTCTCCC
# DNA 2: TGGTGGCTACGACGGGATT
# B8: GCAAUGU (DNA:RNA)
# RNA: B1 RNA with U28A, G29U, U30G
# DNA 1: CAATCTGAATTCCGGTCTCCC
# DNA 2: TGGTGGCTACGACGGGATT
# B9: GCCAUGU (DNA:RNA)
# RNA: B1 RNA with A27C, U28A, G29U, U30G
# DNA 1: CAATCTGAATTCCGGTCTCCC
# DNA 2: TGGTGGCTACGACGGGATT
# Target: T1, RBFOX1 RRM RbFoxmut (Fox-RRM*)
# Assay: EMSA; HiTS-Eq, 1 nM pool, 10 min; buffer printed only for the single-RNA assays: 10 mM Tris pH 7.5, 150 mM NaCl, 3.4 mM EDTA, 0.001% NP-40, 30 C
# Conditions: tags: His6 N-terminal (pET28a); label: 5' 32P
# Summary of the method: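 A pool of RNA with 7 randomized nucleotides, 5′-radiolabelled and with DNA-annealed flanks, was equilibrated at 1 nM for 10 min in 50 µL with purified RbFox RRM, wild type or mutant, across increasing protein concentrations. Free RNA was separated by 8% native PAGE, excised, reverse-transcribed, barcoded by PCR and sequenced. Relative association constants were obtained from read-count changes of each RNA species versus the control reaction and normalised to the cognate motif.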
row,Binder,binding signal
1,B1,0.776 KA relative to UGCAUGU
2,B2,1.13 KA relative to UGCAUGU
3,B3,0.0932 KA relative to UGCAUGU
4,B4,1.08 KA relative to UGCAUGU
5,B5,0.179 KA relative to UGCAUGU
6,B6,0.118 KA relative to UGCAUGU
7,B7,0.192 KA relative to UGCAUGU
8,B8,0.12 KA relative to UGCAUGU
9,B9,0.188 KA relative to UGCAUGU
